Consider 52 molecules from PubChem BioAssay AID2100 (National Center for Advancing Translational Sciences (NCATS), 2009).

The campaign covered roughly 300,000 compounds. About 1,200 (0.4%) were called active. Another 3% or so got no clear call; they are omitted. Calls follow the shape of the dose curve; as a rule, active = well fitted inhibition curve with a large enough effect; inconclusive = small, poorly fitted or top-dose-only effect, or another doubt; inactive = no such curve, though single readings can be large or run the other way. The entries come from a sample that favours actives as a whole.
Potency is read from the fitted curve at half-maximal effect.

The target in this assay is Lysosomal alpha-glucosidase (Homo sapiens) (UniProt P10253). Put plainly: qHTS Assay for Inhibitors and Activators of Human alpha-Glucosidase Cleavage of Glycogen.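 Also: the screen sought inhibitors and activators.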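 As to activity change, negative = inhibition: 0% = full enzyme reaction and -100% = no-enzyme basal signal.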 To be noted: recombinant GAA, glycogen substrate, Amplex Red glucose oxidase fluorescence; series mostly up to 76.3 µM; activity change, negative = inhibition: at the top concentration. The source says:
NIH Chemical Genomics Center [NCGC] NIH Molecular Libraries Probe Production Centers Network [MLPCN] MLPCN Grant: R03 MH084841-01 Assay Submitter (PI): Wei Zheng NCGC Assay Overview: Alpha-glucosidase is responsible for the hydrolysis of terminal, non-reducing 1,4-linked alpha-D-glucose residues, which releases alpha-D-glucose. It is a lysosomal hydrolase that is required for the degradation of a small percentage (1-3%) of cellular glycogen in humans. Deficiency of this enzyme results in glycogen-storage disease type II (GSDII), also referred to as Pompe disease, an autosomal recessive disorder. Structurally normal glycogen is accumulated in the lysosomes and cytoplasm in affected patients, primarily in muscle tissues. Excessive glycogen storage within lysosomes may interrupt normal functioning of other organelles and leads to cellular injury. In turn, this leads to enlargement and dysfunction of the entire organ involved (eg: cardiomyopathy and muscle weakness). It has been reported that the improper folding and trafficking of alpha-glucosidase resulting from genetic mutations may account for a significant number of Pompe patients. […] We optimized this alpha-glucosidase assay in 1536-well plate format for identification of novel small molecule inhibitors or activators with structures other than the sugar analogs in order to develop new pharmacological chaperones. Previous assays of alpha-Glucosidase have utilized a non-natural fluorescent substrate to probe enzyme activity. The present assay measures enzyme activity on glycogen using a coupled-assay system to glucose oxidase.
NCGC Assay Protocol Summary: This is an enzyme assay using glycogen from bovine liver (Sigma catalog #: G0885) as the substrate and recombinant human alpha-glucosidase as the enzyme preparation. Upon hydrolysis of the substrate, the glucose product can be detected using the Amplex Red Glucose Oxidase Assay Kit (Invitrogen catalog #: A22189). The product of this reaction can be read with a fluorescence plate reader with an excitation at 573 nm and an emission at 610 nm. Data were normalized to the controls for basal activity (without enzyme) and 100% activity (with enzyme). The AC50 values were determined from concentration-response data modeled with the standard Hill equation. Assay buffer for enzyme reaction: 50 mM citric acid (titrated with potassium phosphate to pH 5.0), 0.01% Tween-20 (pH 5.0 is an optimal condition for this enzyme assay) Assay buffer for Amplex Red reaction: Tris-HCl, pH 7.5 1536-well assay protocol for the alpha-glucosidase assay: (1) Add 2 ul/well alpha-glucosidase enzyme solution (4 nM final) (2) Add 23 nL compounds in DMSO solution. The final titration was 0.7 nM to 77 uM. (3) Add 1 ul of glycogen substrate solution (30 ug) (4) Incubate at 37 C for 40 min (5) Add 2 ul tris-HCl buffer with Amplex Red reagents (6) Incubate 45 min at room temperature. (7) Detect the assay plate in a ViewLux plate reader (PerkinElmer) with Ex=573 nm and Em=610nm. Keywords: Alpha-glucosidase, Pompe Disease, pharmacological chaperone, chaperone therapy, high throughput screening, alpha-glucosidase inhibitor, MLSMR, MLSCN, NIH Roadmap, qHTS and NCGC
For orientation: qHTS replaces the single test concentration by a dilution series.
Consider `COc1ccc(-c2csc(Nc3ccc(O)cc3)n2)cc1`, for which the Potency is 11.2 µM (active).

For the molecule `COc1ccc(Cn2cc(C(=O)c3ccc(C)cc3)c(=O)c3cc(OC)c(OC)cc32)cc1`, the “activity change, negative = inhibition” value is -8.05% (inactive).

For `COc1ccc(CNC(=O)c2cc3c(-c4ccccc4F)nn(C)c3s2)c(OC)c1`, the “activity change, negative = inhibition” value is -14.3% (inactive).

As to `CCC(O)CNc1nc(-n2nc(C)cc2C)nc2sc3c(c12)CC(C)(C)OC3` (configuration not stated), the “activity change, negative = inhibition” value was -8.09% [at 76.4 µM] (inactive).

Take `COC(=O)Nc1sc2nc(C)cc(C)c2c1-n1cccc1`: the “activity change, negative = inhibition” value was 0.68% [at 76.4 µM] (inactive).

Consider `Cc1c(C(=O)N2CCCC2)oc2c1-c1nn(CC(=O)NCc3ccc(OC(C)C)cc3)cc1CC2`, for which the “activity change, negative = inhibition” value is -1.91% (inactive).

For `O=C(CSCc1cnn(-c2ccccc2)c1-n1cccc1)NCc1ccccc1Br`, the “activity change, negative = inhibition” value is -1.5% (inactive).

For the molecule `Cc1nc(NNC(=O)c2ccccc2)cc(-c2ccccc2)n1`, the Potency is 22.4 µM (active).

Regarding `C/C(=N\Nc1nc(Nc2ccccc2)nc(N2CCOCC2)n1)c1cccs1`, the “activity change, negative = inhibition” value was -18.1% [at 76.4 µM] (inactive).

For `COc1cccc(-c2nc(CS(=O)(=O)CC(=O)N3CCN(c4cc(C)ccc4C)CC3)c(C)o2)c1`, the “activity change, negative = inhibition” value is -17% (inactive).

As to `CCN1C(=O)c2cccc3c(N)ccc1c23`, the Potency is 28.2 µM (active).

Consider `CC(=O)Oc1cccc(N2C(=O)CC(Nc3ccc(N4CCOCC4)cc3)C2=O)c1` (configuration not stated), for which the Potency is 35.5 µM (active).

As to `Cc1cc(C)n2nc(C(=O)N3CCN(Cc4ccc5c(c4)OCO5)CC3)nc2n1`, the “activity change, negative = inhibition” value is -7.58% [at 76.4 µM] (inactive).

For the molecule `COc1ccc(N2CCN(c3cc(C)nc4nncn34)CC2)cc1`, the “activity change, negative = inhibition” value is 9.48% (inactive).

For the molecule `O=c1c2ccccc2ncn1/N=C/c1ccccc1`, the “activity change, negative = inhibition” value is 7.31% [at 76.4 µM] (inactive).

Consider `COc1ccccc1CNc1ccc(-c2nc(-c3ccccc3C)no2)cc1[N+](=O)[O-]`, for which the “activity change, negative = inhibition” value is -14.1% (inactive).

Regarding `COc1cc(OC)cc(C(=O)Nc2cc3nn(-c4ccccc4)nc3cc2Cl)c1`, the “activity change, negative = inhibition” value was 0.391% (inactive).

With `CC/C(C)=N/Nc1nc2sc3c(c2c(=O)[nH]1)CC(C)(C)OC3`, the “activity change, negative = inhibition” value is 1.15% [at 76.4 µM] (inactive).

In the case of `Cc1cc(C)c2c(-n3cccc3)c(NC(=O)OCc3ccccc3)sc2n1`, the “activity change, negative = inhibition” value was -15.1% [at 76.4 µM] (inactive).

Turning to `CSc1nc(Nc2ccc(F)cc2)cc(-c2ccccc2)n1`, the “activity change, negative = inhibition” value was -15% (inactive).

Regarding `COc1ccccc1NC(=O)Cn1cnc2ccc(S(=O)(=O)N3CCC(C)CC3)cc2c1=O`, the “activity change, negative = inhibition” value is 7.07% (inactive).

On to `Cc1csc(NC(=O)Nc2ccccc2[N+](=O)[O-])n1`, for which the “activity change, negative = inhibition” value is -2.5% [at 76.4 µM] (inactive).

As to `Cc1cc(C(=O)NNS(=O)(=O)c2ccccc2C(F)(F)F)nn1C(C)(C)C`, the “activity change, negative = inhibition” value is -13.5% [at 76.4 µM] (inactive).

Take `O=C(NNS(=O)(=O)c1ccccc1C(F)(F)F)c1cc2ncc(C(F)(F)F)cc2s1`: the Potency is 28.2 µM (active).

For `O=C(Nc1ccc2nc(SCCOc3ccccc3Cl)sc2c1)c1ccco1`, the “activity change, negative = inhibition” value was 4.09% (inactive).

As for `O=C(O)C1CCN(c2ccc([N+](=O)[O-])cc2[N+](=O)[O-])CC1`, the “activity change, negative = inhibition” value is 0.683% [at 76.4 µM] (inactive).

Turning to `S=C(NCCc1ccccc1)N1CCCCC1`, the “activity change, negative = inhibition” value was 4.13% [at 76.4 µM] (inactive).

As to `COc1cccc(C(=O)NC(=O)Nc2ccc(-c3cc(C(F)(F)F)nn3-c3ccccc3)cc2)c1`, the “activity change, negative = inhibition” value is 10.7% (inactive).

On to `Nc1ccc(-c2sc(N)nc2-c2ccccc2)cc1`, for which the Potency was 14 µM (active).

On to `O=C(CN1CCN(c2ccccc2)CC1)Nc1ccc(F)cc1`, for which the “activity change, negative = inhibition” value was -5.55% [at 76.4 µM] (inactive).

As to `O=c1c2cccnc2n(Cc2cccc(F)c2)c(=O)n1Cc1ccccc1Cl`, the “activity change, negative = inhibition” value was -5.47% (inactive).

`CCN(CCCNC(=O)c1cc2cc3cc(OC)ccc3nc2s1)c1ccccc1`: the “activity change, negative = inhibition” value was -9.2% (inactive).

`CCOc1ccc(N(CC)S(=O)(=O)N2CCCC(C(=O)NCc3ccc(SC)cc3)C2)cc1` (configuration not stated): the “activity change, negative = inhibition” value was 11.1% (inactive).

Turning to `Cc1cccc(OCCSc2nc3ccccc3n2CC(=O)N2CCCCC2)c1C`, the “activity change, negative = inhibition” value was 12% (inactive).

For `C/C(=N\Nc1nc2ccccc2[nH]1)c1cccs1`, the Potency is 25.1 µM (active).

On to `CC(=O)c1ccc(NC(=O)c2nc(-c3ccc(C)cc3)n3c2CCCCC3)cc1`, for which the “activity change, negative = inhibition” value was -23.7% (inactive).

For `COc1ccc(NC(=O)CSc2nc3ncccc3[nH]2)c(OC)c1`, the “activity change, negative = inhibition” value is -12.5% (inactive).

As to `Cc1c(CC(=O)N2CCN(C(=O)C3COc4ccccc4O3)CC2)c(=O)oc2c(O)c(O)ccc12` (configuration not stated), the Potency is 6.31 µM (active).

As to `N#CCCn1ncc2ccccc21`, the “activity change, negative = inhibition” value is 1.77% [at 76.4 µM] (inactive).

On to `Cc1cc(Nc2ccccc2)n(C(=O)c2ccc(N)cc2)n1`, for which the “activity change, negative = inhibition” value is -16% [at 76.4 µM] (inactive).

As to `O=C(CN1CCOCC1)Nc1ccccc1`, the “activity change, negative = inhibition” value was 4.65% [at 76.4 µM] (inactive).

In the case of `CCc1nn(CC(=O)N2CCN(c3ccc(Cl)cc3)CC2)c(=O)c2cc3occc3n12`, the “activity change, negative = inhibition” value is -17.1% (inactive).

Consider `COc1ccc(OC)c(Nc2nc(-c3ccc(O)c(O)c3)cs2)c1`, for which the Potency is 28.2 µM (active).

Consider `Cc1cc(C)n2nc(C(=O)NC(C)(C)C)nc2n1`, for which the “activity change, negative = inhibition” value was 6.76% [at 76.4 µM] (inactive).

Regarding `O=C(Cn1nc(C(F)(F)F)c2c1CCCC2)Nc1ccc(Cl)cc1`, the “activity change, negative = inhibition” value was 9.38% (inactive).

On to `CCOc1ccc(CNC(=O)C2CCN(c3nnc(-n4cccc4CNc4ccc(C)cc4)s3)CC2)cc1OC`, for which the Potency is 31.6 µM (active).

In the case of `COc1ccc(N2CCN(c3ccc([N+](=O)[O-])cc3Cl)CC2)cc1`, the “activity change, negative = inhibition” value was 9.13% [at 76.4 µM] (inactive).

With `Fc1ccccc1N=C1Nc2cccc3cccc1c23`, the “activity change, negative = inhibition” value was 7.79% [at 76.4 µM] (inactive).

With `Cn1cnc([N+](=O)[O-])c1Sc1ccccc1`, the “activity change, negative = inhibition” value was 1.08% [at 76.4 µM] (inactive).

Turning to `O=C(N/N=C/c1ccc(O)c(O)c1)C1c2ccccc2Oc2ccccc21`, the Potency is 14.1 µM (active).

`O=C(CS(=O)(=O)c1ccc(C(F)(F)F)cn1)NNC(=O)c1ccccc1`: the “activity change, negative = inhibition” value was -2.4% [at 76.4 µM] (inactive).

With `COc1ccc(S(=O)(=O)Nc2cc3c(C(=O)OC(C)C)c(C)oc3c3ccccc23)cc1`, the “activity change, negative = inhibition” value was 11.4% (inactive).
